# Source: PubChem BioAssay (EPA / NIEHS)
# “And” between values parts separate entries of the source, which are not always exact repeats. Equal values may be shown once. Some structures have more than one record in an assay (separate samples or runs), and their calls can disagree. The source made the active and inactive calls. The calls were made as follows: active = hit-call score of the fitted dose curve at least 0.9, where 1 is the maximum; inactive = score below 0.9.
# Key:
# [1] = read-out: Interferon-gamma inducible Protein 10 (IP10), CXCL10 (gene 3627); experiment: BSK_hDFCGF_IP10: BioMAP Diversity Plus: hDFCGF Assay for Interferon-gamma inducible Protein 10 (IP10) Biomarker Activity (AID 2283053); settings: primary human foreskin fibroblasts; actives raise or lower the signal
# Summary of the method: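 IP-10 levels, quantified by ELISA, are taken from human foreskin fibroblast cultures 24 h after chemical treatment, with DMSO serving as negative control and baseline for bidirectional analysis.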
# [2] = read-out: Urokinase-type plasminogen activator receptor (uPAR), PLAUR (gene 5329); experiment: BSK_CASM3C_uPAR: BioMAP Diversity Plus: CASM3C Assay for Urokinase-type plasminogen activator receptor (uPAR) Biomarker Activity (AID 2283054); settings: primary human coronary artery smooth muscle cells; actives raise or lower the signal;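 also: cell-surface uPAR protein level quantified by ELISA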
# [3] = read-out: Vascular cell adhesion molecule 1 (VCAM1), VCAM1 (gene 7412); experiment: BSK_CASM3C_VCAM1: BioMAP Diversity Plus: CASM3C Assay for Vascular cell adhesion molecule 1 (VCAM1) Biomarker Activity (AID 2283055); settings: primary human coronary artery smooth muscle cells; actives raise or lower the signal;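 also: VCAM-1 protein level quantified by ELISA on the cells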
# [4] = read-out: Collagen III, COL3A1 (gene 1281); experiment: BSK_hDFCGF_CollagenIII: BioMAP Diversity Plus: hDFCGF Assay for Collagen III Biomarker Activity (AID 2283056); settings: primary human foreskin fibroblasts; actives raise or lower the signal
# Summary of the method: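 Response relative to DMSO, fitted in both directions, reflects ELISA-measured collagen III in human primary skin fibroblasts 24 h after compound addition.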
# [5] = read-out: Epidermal growth factor receptor (EGFR), EGFR (gene 1956); experiment: BSK_hDFCGF_EGFR: BioMAP Diversity Plus: hDFCGF Assay for Epidermal growth factor receptor (EGFR) Biomarker Activity (AID 2283057); settings: primary human foreskin fibroblasts; actives raise or lower the signal
# Summary of the method: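 Measured by ELISA: EGFR levels on primary human foreskin fibroblasts 24 h after chemical treatment, analysed relative to DMSO with bidirectional fitting.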
# [6] = read-out: Interleukin-8 (IL8), CXCL8 (gene 3576); experiment: BSK_hDFCGF_IL8: BioMAP Diversity Plus: hDFCGF Assay for Interleukin-8 (IL8) Biomarker Activity (AID 2283058); settings: primary human foreskin fibroblasts; actives raise or lower the signal
# Summary of the method: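 Fibroblast monolayers (human foreskin, hDFCGF) received test chemical for 24 h before ELISA detection of IL-8; either increases or decreases relative to DMSO count as activity.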
# [7] = BSK_hDFCGF_Proliferation: Cell Proliferation Assessment in the BioMAP Diversity Plus: hDFCGF Assay (AID 2283059); settings: primary human foreskin fibroblasts;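 also: curves fitted for both rise and fall of signal versus DMSO baseline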
# Summary of the method: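 Primary human foreskin fibroblasts, sub-confluent; […]; 10% TCA fix, 0.1% SRB stain, A560 total protein. Gain/loss fitted bidirectionally vs DMSO control.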
# [8] = read-out: Macrophage colony-stimulating factor (MCSF), CSF1 (gene 1435); experiment: BSK_hDFCGF_MCSF: BioMAP Diversity Plus: hDFCGF Assay for Macrophage colony-stimulating factor (MCSF) Biomarker Activity (AID 2283060); settings: primary human foreskin fibroblasts; actives raise or lower the signal
# Summary of the method: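 fibroblasts (human foreskin, primary), 24 h post-dose; M-CSF by ELISA; bidirectional fit, DMSO = baseline.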
# [9] = BSK_hDFCGF_SRB: Viability Assessment in the BioMAP Diversity Plus: hDFCGF Assay (AID 2283061); settings: primary human foreskin fibroblasts;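 also: cells exposed to compound for 24 h before the read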
# Summary of the method: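 SRB-based viability read on primary human skin fibroblasts at 24 h: TCA fixation, 0.1% dye, 560 nm. Gain or loss of signal is fitted against the DMSO negative control.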
# [10] = read-out: TIMP metallopeptidase inhibitor 1 (TIMP1), TIMP1 (gene 7076); experiment: BSK_hDFCGF_TIMP1: BioMAP Diversity Plus: hDFCGF Assay for TIMP metallopeptidase inhibitor 1 (TIMP1) Biomarker Activity (AID 2283062); settings: primary human foreskin fibroblasts; actives raise or lower the signal
# Summary of the method: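 Bidirectional curve fitting against DMSO baseline yielded this endpoint, based on ELISA detection of TIMP-1 in primary human foreskin fibroblasts exposed to compound for 24 h.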
# [11] = read-out: Monokine induced gamma interferon (MIG), CXCL9 (gene 4283); experiment: BSK_hDFCGF_MIG: BioMAP Diversity Plus: hDFCGF Assay for Monokine induced gamma interferon (MIG) Biomarker Activity (AID 2283063); settings: primary human foreskin fibroblasts; actives raise or lower the signal
# Summary of the method: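 Endpoint derived by bidirectional fitting relative to DMSO; MIG quantified via ELISA in primary human foreskin fibroblasts harvested 24 h after dosing.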
# [12] = read-out: Matrix Metallopeptidase 1 (MMP1), MMP1 (gene 4312); experiment: BSK_hDFCGF_MMP1: BioMAP Diversity Plus: hDFCGF Assay for Matrix Metallopeptidase 1 (MMP1) Biomarker Activity (AID 2283064); settings: primary human foreskin fibroblasts; actives raise or lower the signal
# Summary of the method: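 hDFCGF primary fibroblasts (human foreskin); chemical added; 24 h; MMP1 by ELISA; bidirectional fit vs DMSO.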
# [13] = read-out: Vascular cell adhesion molecule 1 (VCAM1), VCAM1 (gene 7412); experiment: BSK_hDFCGF_VCAM1: BioMAP Diversity Plus: hDFCGF Assay for Vascular cell adhesion molecule 1 (VCAM1) Biomarker Activity (AID 2283065); settings: primary human foreskin fibroblasts; actives raise or lower the signal;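 as to AC50: VCAM-1 protein level quantified by ELISA after 24 h chemical exposure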
# Summary of the method: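 Measured after 24 h chemical treatment of primary human skin fibroblasts, VCAM-1 was detected by ELISA and concentration-response analysed in both directions versus DMSO vehicle.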
# [14] = read-out: Plasminogen activator inhibitor-1 (PAI1), SERPINE1 (gene 5054); experiment: BSK_hDFCGF_PAI1: BioMAP Diversity Plus: hDFCGF Assay for Plasminogen activator inhibitor-1 (PAI1) Biomarker Activity (AID 2283066); settings: primary human foreskin fibroblasts; actives raise or lower the signal
# Summary of the method: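 PAI-1 levels, determined by ELISA, served as the endpoint in human foreskin fibroblast cultures exposed to compound for 24 h, with DMSO as baseline.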
# [15] = read-out: Intercellular Adhesion Molecule 1 (ICAM1), ICAM1 (gene 3383); experiment: BSK_KF3CT_ICAM1: BioMAP Diversity Plus: KF3CT Assay for Intercellular Adhesion Molecule 1 (ICAM1) Biomarker Activity (AID 2283067); settings: primary human keratinocytes with fibroblasts; actives raise or lower the signal
# Summary of the method: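 Bidirectional curve fitting against a DMSO baseline was applied to ICAM-1 ELISA signal from primary human skin co-cultures harvested 24 h after treatment, with SRB staining of parallel wells for overt cytotoxicity.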
# [16] = read-out: Interferon-gamma inducible Protein 10 (IP10), CXCL10 (gene 3627); experiment: BSK_KF3CT_IP10: BioMAP Diversity Plus: KF3CT Assay for Interferon-gamma inducible Protein 10 (IP10) Biomarker Activity (AID 2283068); settings: primary human keratinocytes with fibroblasts; actives raise or lower the signal
# Summary of the method: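 In a primary skin co-culture of keratinocytes and fibroblasts, IP-10 is quantified by ELISA at 24 h after dosing. SRB staining of parallel wells monitors overt toxicity. Curves are fitted both directions against DMSO.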
# [17] = read-out: Interleukin-1 alpha (IL1a), IL1A (gene 3552); experiment: BSK_KF3CT_IL1a: BioMAP Diversity Plus: KF3CT Assay for Interleukin-1 alpha (IL1a) Biomarker Activity (AID 2283070); settings: primary human keratinocytes with fibroblasts; actives raise or lower the signal
# Summary of the method: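 Chemicals were dosed onto co-cultured human keratinocytes and foreskin fibroblasts, IL-1a was quantified by ELISA at 24 h, and activity was fitted in both directions relative to DMSO controls.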
# [18] = read-out: TIMP metallopeptidase inhibitor 2 (TIMP2), TIMP2 (gene 7077); experiment: BSK_KF3CT_TIMP2: BioMAP Diversity Plus: KF3CT Assay for TIMP metallopeptidase inhibitor 2 (TIMP2) Biomarker Activity (AID 2283071); settings: primary human keratinocytes with fibroblasts; actives raise or lower the signal
# Summary of the method: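 Keratinocyte–fibroblast co-culture, 24 h exposure; TIMP-2 ELISA, DMSO-normalised bidirectional fit. Parallel SRB (0.1%, TCA-fixed, 560 nm) total-protein staining gauges cytotoxicity.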
# [19] = read-out: Transforming growth factor beta 1 (TGFb1), TGFB1 (gene 7040); experiment: BSK_KF3CT_TGFb1: BioMAP Diversity Plus: KF3CT Assay for Transforming growth factor beta 1 (TGFb1) Biomarker Activity (AID 2283072); settings: primary human keratinocytes with fibroblasts; actives raise or lower the signal
# Summary of the method: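 Signal changes in either direction, relative to DMSO, define activity here. TGF-b1 is read by ELISA from a human keratinocyte-fibroblast co-culture 24 h post-dose.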
smiles,measurement,setting,value
Cc1ccc(C(=O)c2ccccc2)cc1,AC50,[1],33.1 µM (active)
same,outcome,[2],inactive
same,outcome,[3],inactive
same,AC50,[4],33.8 µM (active)
same,outcome,[5],inactive
same,outcome,[6],inactive
same,AC50,[7],32.4 µM (active)
same,AC50,[8],29.3 µM (active)
same,outcome,[9],inactive
same,AC50,[10],31.4 µM (active)
same,AC50,[11],29.5 µM (active)
same,AC50,[12],30.7 µM (active)
same,AC50,[13],30.5 µM (active)
same,AC50,[14],20 µM (active)
same,outcome,[15],inactive
same,outcome,[16],inactive
same,AC50,[17],20 µM (active)
same,AC50,[18],30.3 µM (active)
same,AC50,[19],30.8 µM (active)
Oc1c(Cl)cc(Cl)cc1Sc1cc(Cl)cc(Cl)c1O,AC50,[1],1.66 µM (active) and 1.94 µM (active)
same,AC50,[2],20 µM (active) and 18.3 µM (active)
same,AC50,[3],20 µM (active) and 12.7 µM (active)
same,AC50,[4],1.39 µM (active) and 455 nM (active)
same,AC50,[5],0.236 µM (active)
same,outcome,[5],inactive
same,AC50,[6],4.43 µM (active) and 4.46 µM (active)
same,AC50,[7],1.08 µM (active) and 148 nM (active)
same,AC50,[8],1.46 µM (active) and 1.59 µM (active)
same,AC50,[9],1.67 µM (active) and 1.78 µM (active)
same,AC50,[10],2.06 µM (active) and 1.74 µM (active)
same,AC50,[11],2.22 µM (active)
same,AC50,[12],2.14 µM (active) and 2.37 µM (active)
same,AC50,[13],1.43 µM (active) and 1.52 µM (active)
same,AC50,[14],1.23 µM (active) and 1.32 µM (active)
same,AC50,[15],3.11 µM (active) and 3.28 µM (active)
same,AC50,[17],2.22 µM (active) and 2.17 µM (active)
same,AC50,[18],1.96 µM (active) and 2.15 µM (active)
O=C(O)CCC(F)(F)C(F)(F)C(F)(F)C(F)(F)C(F)(F)F,outcome,[1],inactive
same,outcome,[2],inactive
same,outcome,[3],inactive
same,outcome,[4],inactive
same,outcome,[5],inactive
same,outcome,[6],inactive
same,outcome,[7],inactive
same,AC50,[8],0.22 µM (active)
same,outcome,[8],inactive
same,outcome,[9],inactive
same,outcome,[10],inactive
same,outcome,[11],inactive
same,AC50,[12],13.8 µM (active)
same,outcome,[12],inactive
same,outcome,[13],inactive
same,outcome,[14],inactive
same,outcome,[15],inactive
same,outcome,[17],inactive
same,outcome,[18],inactive
